# PubChem BioAssay AID720526 (National Center for Advancing Translational Sciences (NCATS), 2013)
# Records with an inconclusive call do not appear. The source made the active and inactive calls. Calls follow the shape of the dose curve; as a rule, active = well fitted activation curve with a large enough effect; inconclusive = small, poorly fitted or top-dose-only effect; inactive = no such curve, though single readings can be large or run the other way.
# Assay: qHTS Assay for NPC1 Promoter Activators: Hit Validation Using Renila Luciferase Read-Out for NPC1; as to activity change, positive = activation: % of control where 0% means no effect
# Details: Huh7 NPC1 promoter-luciferase reporter, luminescence, 24 h; series mostly up to 76.9 µM; activity change, positive = activation: at the top concentration
# In short: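 Luciferase reporter read-out: promoter activation measured by luminescence after 10 min with detection reagent at room temperature. Cells were Huh7 with a stable NPC promoter-luciferase construct, treated 24 h at 37 deg C.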
# Potency is read from the fitted curve at half-maximal effect.
SMILES,"activity change, positive = activation",Potency
CC(C)C(NC(=O)c1ccc([N+](=O)[O-])cc1Cl)C(=O)N1CCCC1 (stereo not drawn),-2.08% (inactive),–
COc1ccccc1CNC(=O)COc1ccc(C)cc1,8.49% (inactive),–
CCCCCCC(=O)Nc1ccc(C(=O)N/N=C/c2cccnc2)cc1,-21.7% (inactive),–
Cc1ccc(NC(=O)Nc2cccc3ccccc23)cc1,-1.3% (inactive),–
CC(C)(C)NC(=S)NNC(=O)c1ccc2ncccc2c1,-37.5% (inactive),–
Cc1noc(/C=C/N(C)C)c1S(=O)(=O)N1CCCC(C(=O)N2CCCCC2)C1 (stereo not drawn),10.9% (inactive),–
Cc1ccc(C2C3=C(CC(C)(C)CC3=O)N(CCN3CCOCC3)C3=C2C(=O)CC(C)(C)C3)cc1,–,16.4 µM (active)
COCC1CCN(C(=O)c2ccc3oc(Cc4ccccc4)nc3c2)C1 (stereo not drawn),-18.2% (inactive),–
CCOCC(=O)Nc1c(C(=O)Nc2ccc3c(c2)OCCO3)oc2ccccc12,-45.9% (inactive),–
COC(=O)c1ccc(NC(=O)c2ccc3nc(C)sc3c2)cc1,-9.33% (inactive),–
CC(=O)c1c(C)[nH]c(C(=O)Nc2cccc(S(=O)(=O)N(C)C)c2)c1C,–,23.2 µM (active)
Cc1c(C(O)CN2CCN(Cc3ccc4c(c3)OCO4)CC2)c2ccccc2n1C (stereo not drawn),13.3% (inactive),–
COc1ccc(OC)c(S(=O)(=O)N2CCN3CCCC3C2)c1 (stereo not drawn),–,32.8 µM (active)
Cc1ccc2nc(Nc3ccc(Cl)cc3)c3nncn3c2c1,-31.7% (inactive),–
O=C(CSc1ncccn1)Nc1cccc2ccccc12,10.9% (inactive),–
O=[N+]([O-])c1cnccc1Nc1ccc(F)cc1,-10.4% (inactive),–
CC1CCCN(C(=S)Nc2ccc(Nc3ccccc3)cc2)C1 (stereo not drawn),2% (inactive),–
O=C(CCc1cccc(Cl)c1)NC1CCCN(Cc2ccccc2F)C1 (stereo not drawn),8.73% (inactive),–
COC(=O)c1cn(NC(=O)C2CCCCC2)c(=O)c2ccccc12,8.18% (inactive),–

SMILES,"activity change, positive = activation",Potency
CCN(CC)S(=O)(=O)c1ccc(NCc2ccccn2)nc1,-15.6% (inactive),–
Cc1ccc(NC(=O)c2cccc(N3C(=O)CCC3=O)c2)nc1,-4.36% (inactive),–
CNC(=O)Cn1nc(C)c2ccccc2c1=O,-12.4% (inactive),–
C=CCOC(=O)N1CCN(c2cccc(C(F)(F)F)c2)CC1,-3.15% (inactive),–
O=C(CSc1nnc(-c2ccccn2)o1)Nc1ccccc1F,7.47% (inactive),–
Cc1cc(C)c2c(N)c(C(=O)Nc3ccc([N+](=O)[O-])cc3)sc2n1,-16.2% (inactive),–
CC1CN(C(=O)c2ccncc2)CC(C)O1 (stereo not drawn),-24.2% (inactive),–
CC(=O)Nc1ccc(NC(=O)COc2ncnc3ccccc23)cc1,-0.508% (inactive),–
CC1CC(C)CN(CC(=O)N2CCOCC2)C1 (stereo not drawn),9.94% (inactive),–
Cc1cccc(C)c1NC(=O)Nc1cccs1,-0.0994% (inactive),–
OCCC1CN(Cc2nc3ccccc3s2)CCN1C1CCCC1 (stereo not drawn),-7.98% (inactive),–
COCCNC(=O)C1CCC(CNS(=O)(=O)c2ccc(F)cc2)CC1 (stereo not drawn),0.674% (inactive),–
COC(=O)c1ccccc1NC(=O)c1ccc(-c2ccc(Br)cc2)o1,-9.22% (inactive),–
CC(=O)NC(=S)Nc1ccc2oc(-c3cc(F)c(F)cc3Cl)nc2c1,4.45% (inactive),–
COc1ccc(NC(=O)CSc2ccc([N+](=O)[O-])cc2)cc1S(=O)(=O)N1CCOCC1,7.39% (inactive),–
COc1ccc(-n2c(N)c(C(=O)NCc3ccco3)sc2=S)cc1,0.357% (inactive),–
COCCNC(=O)Cn1nc(-c2ccccc2)c2ccccc2c1=O,1.18% (inactive),–
CCOC(=O)CSc1nc2cc(C)ccc2cc1C#N,-34.8% (inactive),–
O=C(Nc1nc2ccc(F)cc2s1)c1ccc(N2CCCC2=O)cc1,-20.4% (inactive),–
